Assay in all cases: qHTS profiling for inhibitors of Plasmodium falciparum proliferation (AID 504749); also: nearly all actives have a fitted effect of over 60% in size
Settings in all cases: P. falciparum in erythrocytes, SYBR Green DNA, 72 h; series mostly up to 28.7 µM

Assay [1] deals with CP217. An outline of the steps: (§1)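 P. falciparum-infected erythrocytes (0.3% parasitemia, 2.5% hematocrit final) were exposed to compounds for 72 h at 37 C in 5% CO2, then lysed with SYBR Green buffer overnight at room temperature; parasite DNA fluorescence was normalized to artemisinin and DMSO controls.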
Assay [2] has as its system CP237. An outline of the steps:
as §1

The subject of assay [3] is CP238. The method in brief: as §1
In assay [4] the test system is CP247. The method in brief:
as §1

Assay [5] concerns CP250. An outline of the steps: as §1
For assay [6], the system named is CP252. An outline of the steps: as §1
Assay [7] concerns CP256. An outline of the steps: as §1
Assay [8] has as its system CP260. An outline of the steps:
as §1

The subject of assay [9] is CP262. An outline of the steps: as §1
For assay [10], the system named is CP265. The method in brief: as §1
The subject of assay [11] is CP266. An outline of the steps: as §1
Assay [12] relates to CP268. An outline of the steps:
as §1

The test system of assay [13] is CP269. The method in brief: as §1
Assay [14] concerns CP286. The method in brief:
as §1

Assay [15] relates to CP291. The method in brief: as §1
Assay [16] relates to CP297. An outline of the steps:
as §1

Assay [17] deals with CP305. The method in brief:
as §1

Assay [18] concerns CP315. The method in brief:
as §1

Assay [19] has as its system CP325. The method in brief: as §1
The test system of assay [20] is CP329. An outline of the steps:
as §1

Results filed as inconclusive are left out. The source made the active and inactive calls. Calls follow the shape of the dose curve; as a rule, active = well fitted inhibition curve with a large enough effect; inconclusive = small, poorly fitted or top-dose-only effect; inactive = flat fitted curve, though single readings scatter.
Potency is read from the fitted curve at half-maximal effect.

For `CN(C)c1nc(N(C)C)nc(N(C)C)n1`, the Potency result in [1], in [2], in assay [3], in assay [4], in [5] and in assay [6] was “inactive” in each case. Besides, the Potency result in assay [7], in assay [8], in assay [9], in [10], in assay [11] and in [12] was “inactive” throughout. Moreover, the Potency entry in assay [13], in assay [14], in assay [15], in assay [16], in assay [17] and in [18] was “inactive” in each case. In addition, the Potency result in [19] and in [20] was “inactive” throughout.
On to `Cc1cc(C(C)(C)C)c(O)c(C)c1CC1=NCCN1`, for which the Potency entry in [1], in [2], in [3], in assay [4], in [5] and in assay [6] was “inactive” in each case. Further, the Potency entry in assay [7], in assay [8], in assay [9], in [10], in assay [11] and in assay [12] was “inactive” in each case. In addition, the Potency entry in [13], in assay [14], in assay [15], in assay [16], in assay [17] and in assay [18] was “inactive” in each case. In addition, the Potency result in [19] and in assay [20] was “inactive” throughout.
On to `CCOC(=O)C(C)(C)Oc1ccc(Cl)cc1`, for which the Potency result in assay [1], in [2], in [3], in assay [4], in [5] and in [6] was “inactive” throughout. Further, the Potency result in assay [7], in [8], in assay [9], in assay [10], in [11] and in assay [12] was “inactive” in each case. The Potency entry in assay [13], in [14], in assay [15], in [16], in assay [17] and in assay [18] was “inactive” each time. The Potency result in assay [19] and in [20] was “inactive” throughout.
With `N[C@@H](Cc1c[nH]c2ccc(O)cc12)C(=O)O`, the Potency result in assay [1], in assay [2], in assay [3], in [4], in [5] and in [6] was “inactive” in each case. Moreover, the Potency entry in [7], in assay [8], in [9], in assay [10], in assay [11] and in assay [12] was “inactive” throughout. The Potency entry in [13], in assay [14], in assay [15], in [16], in assay [17] and in assay [18] was “inactive” in each case. The Potency entry in assay [19] and in assay [20] was “inactive” throughout.
`Cc1cc(C(C)(C)C)cc(C)c1CC1=NCCN1`: the Potency entry in assay [1], in assay [3], in assay [4], in assay [5], in assay [6] and in assay [7] was “inactive” each time. In addition, the Potency result in assay [8], in assay [9], in assay [10], in assay [11], in assay [13] and in [14] was “inactive” each time. Also, the Potency entry in assay [15], in assay [16], in [17], in assay [18], in assay [19] and in assay [20] was “inactive” in each case. In assay [2], the Potency was 3.98 µM (active).
`Cc1cn([C@H]2C=C[C@@H](CO)O2)c(=O)[nH]c1=O`: the Potency entry in [1], in assay [2], in [3], in [4], in assay [5] and in assay [6] was “inactive” each time. The Potency result in assay [7], in [8], in [9], in assay [10], in [12] and in assay [13] was “inactive” in each case. Moreover, the Potency result in [14], in [15], in assay [16], in assay [17], in [18] and in assay [19] was “inactive” each time. The Potency entry in [20] is “inactive”.
Take `CC(C)Cc1ccc(C(C)C(=O)O)cc1` (stereo not drawn): the Potency entry in assay [1], in [2], in [3], in assay [4], in [5] and in assay [6] was “inactive” throughout. Further, the Potency entry in [7], in [8], in assay [9], in assay [10], in assay [11] and in assay [12] was “inactive” each time. The Potency entry in assay [13], in [14], in assay [15], in [16], in assay [17] and in assay [18] was “inactive” each time. For the same compound, the Potency result in [19] and in assay [20] was “inactive” throughout.
Turning to `CC(C)(C)C(=O)Oc1ccc(S(=O)(=O)Nc2ccccc2C(=O)NCC(=O)O)cc1`, the Potency result in assay [1], in assay [2], in assay [3], in assay [4], in assay [5] and in assay [6] was “inactive” each time. The Potency entry in assay [7], in assay [8], in assay [9], in [10], in assay [11] and in assay [12] was “inactive” throughout. Moreover, the Potency result in assay [13], in assay [14], in [15], in assay [16], in assay [17] and in assay [18] was “inactive” throughout. Moreover, the Potency result in assay [19] and in assay [20] was “inactive” in each case.
For `NC(=O)NO`, the Potency entry in assay [1], in [2], in assay [3], in [4], in assay [5] and in assay [6] was “inactive” in each case. For the same compound, the Potency entry in assay [7], in assay [8], in [9], in assay [10], in assay [11] and in assay [12] was “inactive” each time. Besides, the Potency result in assay [13], in assay [14], in assay [15], in assay [16], in assay [17] and in assay [18] was “inactive” throughout. Moreover, the Potency result in assay [19] and in assay [20] was “inactive” throughout.
Consider `Cn1c(=O)c2[nH]cnc2n(C)c1=O`, for which the Potency entry in assay [1], in assay [2], in [3], in [4], in [5] and in assay [6] was “inactive” throughout. For the same compound, the Potency result in [7], in assay [8], in assay [9], in assay [10], in [11] and in [12] was “inactive” throughout. Also, the Potency entry in [13], in assay [14], in [15], in assay [16], in assay [17] and in [18] was “inactive” throughout. In addition, the Potency entry in assay [19] and in assay [20] was “inactive” throughout.
For the compound `CS(=O)(=O)Nc1ccc([N+](=O)[O-])cc1Oc1ccccc1`, the Potency entry in assay [1], in assay [2], in [3], in assay [4], in [5] and in assay [6] was “inactive” throughout. Besides, the Potency result in assay [7], in assay [8], in assay [9], in assay [10], in assay [11] and in assay [12] was “inactive” throughout. In addition, the Potency entry in assay [13], in assay [14], in assay [15], in assay [16], in assay [17] and in [18] was “inactive” each time. In addition, the Potency entry in [19] and in assay [20] was “inactive” in each case.
In the case of `C[C@](N)(Cc1ccc(O)c(O)c1)C(=O)O`, the Potency result in [1], in [2], in [3], in assay [4], in assay [5] and in [6] was “inactive” throughout. Besides, the Potency result in assay [7], in [8], in [9], in assay [10], in assay [11] and in assay [12] was “inactive” in each case. The Potency result in assay [13], in assay [14], in [15], in [16], in [17] and in assay [18] was “inactive” each time. In addition, the Potency result in assay [19] and in [20] was “inactive” each time.

These data come from PubChem BioAssay (NCATS).
